Results on 105 molecules are retold here after PubChem BioAssay AID2289 (National Center for Advancing Translational Sciences (NCATS), 2010).

About 3,300 (0.97%) of roughly 340,000 compounds were called active. About 9% were inconclusive and are not listed. Calls follow the shape of the dose curve; as a rule, active = well fitted inhibition curve with a large enough effect; inconclusive = small, poorly fitted or top-dose-only effect, or effect the other way; inactive = flat fitted curve, though single readings scatter. Some of the results follow.
Potency is read from the fitted curve at half-maximal effect.

The nature of this test: qHTS Assay for Modulators of miRNAs and/or Inhibitors of miR-21. Also: nearly all actives have a fitted effect of over 55% in size. To be noted: HeLa miR-21-FLuc reporter, luciferase luminescence, 48 h; actives lower the signal. A digest of the protocol: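 HeLa cells endogenously expressing miR-21, stably carrying CMV-driven firefly luciferase with a downstream miR-21 binding site, 2000 cells/well. Titrations up to approximately 40 uM, 48 hours; luciferase luminescence read.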
For `c1cnc2c(SCc3ccc(-c4nnco4)cc3)cccc2c1`, the Potency is 13.1 µM (active).

For the molecule `Clc1ccc(Cc2nnc(-c3ccccc3Br)o2)cc1`, the Potency was 16.5 µM (active).

Consider `CC1=NN(C(N)=S)C(=O)C1N=Nc1ccc(C)c(Br)c1` (stereo not given), for which the Potency was 1.47 µM (active).

For `Cc1ccc2nc(-c3ccc(NC(=O)C(C)N4C(=O)c5ccccc5C4=O)cc3)sc2c1` (stereo not given), the Potency is 1.17 µM (active).

Take `CCOC(=O)c1cnc2c(-c3ccccc3)cnn2c1C`: the Potency was 0.927 µM (active).

For the molecule `O=C(NCCc1c[nH]c2ccccc12)c1ccc(Cl)cc1`, the Potency was 7.36 µM (active).

On to `COc1ccc(-c2csc(N=C(N)N)n2)cc1`, for which the Potency is 8.26 µM (active).

As to `Cc1cc(SCC(=O)c2ccccc2)nc(=O)[nH]1`, the Potency is 4.14 µM (active).

As to `CC1=C(C)CC(C(=O)NCC(=O)c2ccccc2)C(C(=O)O)C1` (stereo not given), the Potency was 4.14 µM (active).

`O=C(NCCc1c[nH]c2ccccc12)c1ccc(F)cc1F`: the Potency is 9.27 µM (active).

Regarding `O=C(Nc1ccccc1F)c1cc2nc(C(F)F)cc(C(F)F)n2n1`, the Potency is 18.5 µM (active).

Regarding `Clc1cccc(Cl)c1CSc1nnc2ccccn12`, the Potency is 16.5 µM (active).

Consider `Cc1c(-c2nc(-c3ccc(C(F)(F)F)cc3)no2)n(C)oc1=O`, for which the Potency was 0.293 µM (active).

In the case of `O=C(O)c1ccc(N/N=C/c2ccc(-c3ccc(Br)cc3)o2)cc1`, the Potency was 5.85 µM (active).

As for `CC(C)c1nnc(NC(=O)COc2ccccc2[N+](=O)[O-])s1`, the Potency was 9.27 µM (active).

On to `Nc1nc2c(-c3ccc(Br)cc3)nnn2c2ccccc12`, for which the Potency is 0.261 µM (active).

In the case of `COc1ccc(C2=NN(C(=O)CN3CCOCC3)C(c3nc4ccccc4[nH]3)C2)cc1` (stereo not given), the Potency is 10.4 µM (active).

For the molecule `O=C(O)c1ccc(N/N=C/c2ccc(-c3cccc(Cl)c3)o2)cc1`, the Potency is 0.927 µM (active).

For `Cc1cc(C)n2nc(SCCOc3ccccc3)nc2n1`, the Potency was 7.36 µM (active).

`Cn1nnc(NC(=O)c2ccc3ccccc3c2)n1`: the Potency was 14.7 µM (active).

For the molecule `CC1=NN(C(N)=S)C(=O)C1N=Nc1ccc(Br)cc1` (stereo not given), the Potency was 1.31 µM (active).

In the case of `O=C(Cc1noc2ccccc12)Nc1ccc(Cl)cc1`, the Potency was 14.7 µM (active).

Regarding `COc1ccc(OCc2cc(C(=O)N3CCSCC3)no2)c(Cl)c1`, the Potency is 4.65 µM (active).

`Fc1ccc(/C=N/Nc2ccccn2)cc1`: the Potency was 8.26 µM (active).

`Fc1ccc(Nc2ccc(-c3ccc(F)cc3)nn2)cc1`: the Potency was 3.29 µM (active).

In the case of `N=c1oc2cc(O)ccc2cc1C(=O)Nc1nc2ccccc2s1`, the Potency is 1.04 µM (active).

`COc1ccc(COc2ccc3ccc(=O)oc3c2)cc1`: the Potency is 2.93 µM (active).

For the molecule `O=C(Nc1nc(-c2cccs2)cs1)C1=COCCO1`, the Potency is 2.33 µM (active).

`Nc1ccc(N=Nc2ccccc2Cl)c(N)n1`: the Potency is 2.07 µM (active).

As for `CCOc1ccc(Nc2nc(-c3cccnc3)cs2)cc1`, the Potency was 0.585 µM (active).

In the case of `CCCCCNc1nc(-c2ccccc2)cs1`, the Potency is 1.65 µM (active).

As for `COc1ccc(NC(=O)c2cc3ccccc3o2)c(OC)c1`, the Potency is 0.585 µM (active).

As to `O=C(O)CC/C(=N/NC(=O)c1cccs1)c1ccccc1`, the Potency was 2.07 µM (active).

With `Cc1ccc(SCc2cc(=O)n3ccsc3n2)c(C)c1`, the Potency was 9.27 µM (active).

For the molecule `O=C(Nc1ccc2oc(-c3ccc4ccccc4c3)nc2c1)c1cccs1`, the Potency was 1.04 µM (active).

On to `Cc1cccc(NC(=S)NNC(=O)c2ccc3c(c2)OCO3)c1`, for which the Potency was 0.464 µM (active).

In the case of `CCC(=O)c1ccc(OCc2ccc(C(=O)OC)cc2)cc1`, the Potency was 0.261 µM (active).

As for `O=C(Nc1ccc2c(c1)OCO2)N1CCCc2ccccc21`, the Potency is 13.1 µM (active).

For the molecule `CC(C)C(=O)Nc1nc2c(s1)CC(C(C)(C)C)CC2` (stereo not given), the Potency is 2.07 µM (active).

For `O=C(NCc1ccco1)c1cc(-c2ccccc2)on1`, the Potency was 7.36 µM (active).

With `CC(=O)NCCC1CCCCN1C(=O)c1cc(COc2cc(C)ccc2C)on1` (stereo not given), the Potency is 7.36 µM (active).

`CCOc1cc(/C=N/O)ccc1OCc1ccccc1F`: the Potency was 16.5 µM (active).

Consider `CCc1ccc2nc(N3C(=O)C(O)=C(C(=O)c4ccco4)C3c3cccs3)sc2c1` (stereo not given), for which the Potency is 6.56 µM (active).

Take `O=S(=O)(Nc1ccc2oc(-c3ccccc3)nc2c1)c1ccccc1`: the Potency was 18.5 µM (active).

As to `CCSc1nnc(NC(=O)COc2ccccc2[N+](=O)[O-])s1`, the Potency was 3.69 µM (active).

For the molecule `O=C1C=C(N2CCCCCC2)C(=O)N1c1ccc(Cl)cc1`, the Potency is 5.21 µM (active).

With `Cc1ccccc1OCCNC(=O)c1ccc2ccccc2n1`, the Potency is 5.21 µM (active).

On to `Cn1c(=O)c(/C=C/c2ccccc2)nc2ccccc21`, for which the Potency was 2.07 µM (active).

Take `Nc1c(C(=O)C2CC2)sc2nc3c(cc12)CCC3`: the Potency is 1.85 µM (active).

For `CC(=O)C(C)Oc1ccc2c3c(c(=O)oc2c1)CCCC3` (stereo not given), the Potency was 16.5 µM (active).

Regarding `S=C1c2ccccc2CN1c1ccccc1`, the Potency is 9.27 µM (active).

For the molecule `CC(=O)Nc1ccc2c(c1)ncn2-c1ccccc1`, the Potency is 7.36 µM (active).

Turning to `Cc1ccc(OC(=O)COc2ccccc2C)c(-n2nc3ccccc3n2)c1`, the Potency is 4.14 µM (active).

For `COc1ccccc1NC(CC(=O)c1ccccc1)C(=O)OCC(=O)c1ccc(C)c(C)c1` (stereo not given), the Potency was 1.04 µM (active).

As for `Cc1ccc(SC[C@H](c2ccccc2)N2CCN(C)CCC2=O)cc1`, the Potency was 9.27 µM (active).

For the molecule `CC(=O)c1sc(N/N=C\c2ccc(N(C)C)cc2)nc1C`, the Potency is 0.927 µM (active).

For the molecule `COc1ccccc1NC(CC(=O)c1ccccc1)C(=O)OCC(=O)c1ccc(C)cc1` (stereo not given), the Potency is 1.47 µM (active).

Take `COc1cccc(NC(=O)C(=O)NCC(c2ccc3c(c2)OCO3)N2CCN(C)CC2)c1` (stereo not given): the Potency is 4.65 µM (active).

In the case of `CCOC(=O)c1cc2c(nc1N)CC(C)(CC)OC2` (stereo not given), the Potency is 7.36 µM (active).

As to `Cc1ccc(-c2nc3ccccn3c2Nc2ccc3c(c2)OCCO3)s1`, the Potency was 1.85 µM (active).

For the molecule `O=c1c2ccccc2nc(SCc2nc3ccccc3s2)n1CCCO`, the Potency was 11.7 µM (active).

Turning to `COc1ccccc1NC(=O)c1ccc2c(c1)OCO2`, the Potency was 3.29 µM (active).

`CCC(C)(C)C1CCc2[nH]nc(C(=O)N/N=C(\C)c3ccco3)c2C1` (stereo not given): the Potency was 2.61 µM (active).

Regarding `CC1CCc2sc3nc(N4CCN(CCO)CC4)n4ncnc4c3c2C1` (stereo not given), the Potency is 13.1 µM (active).

Regarding `N#Cc1c(N2CCOCC2)nsc1-c1ccc(C(F)(F)F)cc1`, the Potency is 5.85 µM (active).

As for `COc1cccc(C(=O)Nc2ccc(C(F)(F)F)n(C)c2=O)c1`, the Potency is 1.47 µM (active).

With `CCCOc1cccc(C(=O)Nc2ccc(Br)cc2F)c1`, the Potency is 1.85 µM (active).

Regarding `COc1cccc(C(=O)/C=C/Nc2ccc(S(=O)(=O)Nc3ncccn3)cc2)c1`, the Potency was 11.7 µM (active).

On to `O=c1c2ccccc2nnn1COc1cccc2ccccc12`, for which the Potency is 14.7 µM (active).

For the molecule `Cc1oc(C(C)(C)C)cc1C(=O)Nc1ccc(C(=O)O)cc1`, the Potency was 8.26 µM (active).

Take `Nc1nc2sc3c(c2c(=O)s1)CCCC3`: the Potency is 16.5 µM (active).

In the case of `S=C(NNC(=S)Nc1ccccc1)Nc1ccccc1`, the Potency is 6.56 µM (active).

For `Cc1cc(N(CCO)CCO)ccc1N=Nc1cc(F)ccc1F`, the Potency was 9.27 µM (active).

As for `N#Cc1ccccc1OCc1nnc(-c2ccccc2Br)o1`, the Potency was 1.31 µM (active).

For the molecule `COc1cc(/C=N/OCC(=O)NC2CCCCC2C)ccc1OCc1ccc(Cl)cc1` (stereo not given), the Potency is 4.65 µM (active).

Consider `Cc1cc(C)n2nc(-c3ccc(Cl)cc3)cc2n1`, for which the Potency is 1.17 µM (active).

Take `COc1ccc(NC(=O)n2ncc3cc(Cl)ccc32)cc1OC`: the Potency is 8.26 µM (active).

For `COc1ccccc1-c1cc(C(=O)N2CCCC2)no1`, the Potency is 1.85 µM (active).

`CC12COC3(C(=O)Nc4ccc5ccccc5c4)CC1CCC32C` (stereo not given): the Potency was 7.36 µM (active).

Take `COc1ccc2c(c1)-c1nc(NC(=O)c3ccco3)sc1CC2`: the Potency is 13.1 µM (active).

In the case of `O=C(O)c1cccc(N/N=C/c2ccc(-c3ccccc3)cc2)c1`, the Potency is 0.147 µM (active).

Consider `O=c1c2ccccc2nc2sc3ccccc3n12`, for which the Potency is 6.56 µM (active).

For `COC(=O)c1ccc(-c2ccc(F)cc2)nc1C`, the Potency is 6.56 µM (active).

With `COCCCNC(=O)COc1ccc(Br)cc1Cl`, the Potency was 10.4 µM (active).

As for `CCn1c(C)nc2cc(C(=O)NNC(=S)Nc3ccccc3OC)ccc21`, the Potency was 14.7 µM (active).

Take `Cc1ccc(C(=O)NC(=S)NCC2CCCO2)cc1Br` (stereo not given): the Potency is 8.26 µM (active).

With `CCOc1ccc2nc(SCC(=O)c3cccs3)sc2c1`, the Potency was 4.14 µM (active).

As to `C/C(=N\O)c1sc(-c2ccccc2)nc1C`, the Potency was 1.85 µM (active).

Regarding `c1ccc(COc2ccc(CN3CCN(c4ccccn4)CC3)cc2)cc1`, the Potency was 6.56 µM (active).

On to `COc1ccc(C(=O)Nc2ccccc2C(=O)O)cc1Cl`, for which the Potency is 4.65 µM (active).

For the molecule `CN1CCN(C(=O)c2cccc(COc3cc(Cl)ccc3Cl)c2)CC1`, the Potency was 16.5 µM (active).

For `COc1ccccc1OCC(=O)Nc1ccc2c(c1)OCO2`, the Potency was 18.5 µM (active).

In the case of `O=C(NCC1CCCO1)c1sc2ccccc2c1Cl` (stereo not given), the Potency was 3.29 µM (active).

Take `CN(C)c1ccc(-c2ccc3c(=O)c4ccccc4n(C)c3c2)cn1`: the Potency was 4.65 µM (active).

For the molecule `O=C(c1cnsn1)N1CCC(CO)(Cc2cccc(F)c2)CC1`, the Potency is 14.7 µM (active).

`COc1ccc(NC(=S)Nc2cc(C)[nH]n2)cc1Cl`: the Potency is 18.5 µM (active).

In the case of `CC(=O)c1sc2nc(-c3cccs3)ccc2c1N`, the Potency is 14.7 µM (active).

With `COc1ccccc1N1CCN(/N=C\c2ccccc2)CC1`, the Potency is 10.4 µM (active).

Turning to `CSc1ccccc1OCc1cc(C(=O)N(C)Cc2ccncn2)no1`, the Potency is 8.26 µM (active).

As to `O=C(COc1ccccc1)N1CCc2ccccc21`, the Potency is 4.65 µM (active).

For the molecule `Cc1ccc(OC(=O)c2cccc(S(=O)(=O)N(C)C)c2)c(-n2nc3ccccc3n2)c1`, the Potency is 5.85 µM (active).

As for `CC1(C)CC(=O)c2c(O)cc(OCc3ccc(Br)cc3)cc2O1`, the Potency is 3.29 µM (active).

On to `CC(=O)c1sc2nc(-c3ccco3)ccc2c1N`, for which the Potency was 14.7 µM (active).

Regarding `CCOc1cccc2c1OC1(CCCCC1)N1N=C(c3cccnc3)CC21` (stereo not given), the Potency was 16.5 µM (active).

Consider `Nc1c(C(=O)N2CCCC2)sc2nc(-c3ccccc3)ccc12`, for which the Potency is 3.69 µM (active).
